# Measured values taken from PubChem BioAssay (EPA / NIEHS).
# Where “and” joins values, the source holds several entries; their conditions need not be identical. Equal entries are not always repeated. Some structures have more than one record in an assay (separate samples or runs), and their calls can disagree. Calls of active or inactive are those of the source. The calls were made as follows: active = hit-call score of the fitted dose curve at least 0.9, where 1 is the maximum; inactive = score below 0.9.
# Read-out: Collagen III, COL3A1 (gene 1281)
# Test: BSK_hDFCGF_CollagenIII: BioMAP Diversity Plus: hDFCGF Assay for Collagen III Biomarker Activity (AID 2283056)
# Details: primary human foreskin fibroblasts; actives raise or lower the signal
# Experimental: BSK_hDFCGF is a cell-based, multiplexed-readout assay that uses foreskin fibroblast, a human skin primary cell, with measurements taken at 24 hours after chemical dosing in a 96-well plate.BSK_hDFCGF_CollagenIII is an assay component measured in the BSK_hDFCGF assay. It measures Collagen antibody related to regulation of gene expression using ELISA technology.Data from the assay component BSK_hDFCGF_CollagenIII was analyzed into 1 assay endpoint. This assay endpoint, BSK_hDFCGF_CollagenIII, was analyzed with bidirectional fitting relative to DMSO as the negative control and baseline of activity. Using a type of binding reporter, gain or loss-of-signal activity can be used to understand changes in the signaling as they relate to the gene COL3A1. Furthermore, this assay endpoint can be referred to as a primary readout, because this assay has produced multiple assay endpoints where this one serves a signaling function. To generalize the intended target to other relatable targets, this assay endpoint is annotated to the cell adhesion molecules intended target family, where the subfamily is collagen.
# The levels of cell surface (or secreted, indicated by the prefix "s") biomarker endpoints were measured by ELISA. Overt cytotoxicity to cells in confluent adherent cultures (all systems other than the BT system) was assessed by measuring total protein levels using sulforhodamine B (SRB) staining in parallel cultures at the time of biomarker measurements, indicated as SRB endpoints. For proliferation assays for adherent cell types, individual cell types are cultured at sub-confluence and relative cell numbers quantified by SRB staining at time points optimized for each system (48 h: 3C and CASM3C systems; 72 h: BT and HDF3CGF systems; 96 h: SAg system). SRB was performed by staining cells with 0.1% SRB after fixation with 10% TCA and reading wells at 560 nm.Viability and proliferation of PBMC (T cells) was quantified by Alamar Blue reduction for the SAg and BT systems. For PBMC viability (referred to as PBMC Cytotoxicity within the assay endpoint names), cells were plated (75,000/well in a 96-well plate) and then chemical samples added for 1 h before addition of activators, SEB and TSST-1 (20 ng/mL final concentration each). Cells were incubated for 90 h. Then, Alamar Blue (20 uL/well) (Invitrogen, Cat DAL1100) was added for 6 h, and the plates were read with a fluorescence microplate reader at 546/580 nm (excitation/emission). For PBMC proliferation, cells were plated and activated as above but incubated for only 16 h prior to addition of Alamar Blue. Plates were read after 6 h.
SMILES,outcome,AC50
CCOC(=O)CC(O)(CC(=O)OCC)C(=O)OCC,inactive,
CC(=O)NC1(c2cccc(F)c2)CCN(CC[C@@]2(c3ccc(Cl)c(Cl)c3)CN(c3ccccc3)C(=O)CO2)CC1,,6.66 µM (active)
O=C(O)Cc1cc(I)c(Oc2cc(I)c(O)c(I)c2)c(I)c1,,4.05 µM (active)
Nc1cccc2c(N)cccc12,inactive,
CCCCCCCCCCCCN1CCCC1=O,,14.4 µM (active)
Cc1oc(-c2ccccc2)nc1CCOc1ccc(C[C@H](Nc2ccccc2C(=O)c2ccccc2)C(=O)O)cc1,,3.34 µM (active)
CCN(CC)CCNc1ccc(CNC=O)c2sc3ccc(OC)cc3c(=O)c12,,16.2 µM (active)
CC(C)(C)c1ccc(O)c(C(C)(C)C)c1,,8.81 µM (active)
c1ccc2c(c1)Cc1ccccc1-2,inactive,
c1ccc2cc3c(ccc4ccccc43)cc2c1,inactive,
OC1CCCCC1,inactive,
Oc1cc2ccccc2c2ccccc12,,1.9 µM (active)
CCCCCCCCCCCCCC[N+](C)(C)C,,1.59 µM (active)
COCC(C)O (stereo not given),inactive,
ClC1=C(Cl)C(Cl)(Cl)C(Cl)=C1Cl,,14 µM (active)
CN1CCC[C@H]1c1cccnc1,inactive,
CC(C)(C)c1cc(C(C)(C)C)c(O)c(C(C)(C)C)c1,,29.3 µM (active)
NC(=O)N1C(=O)C(C(=O)c2cc(Cl)cs2)c2cc(F)c(Cl)cc21 (stereo not given),,4.54 µM (active)
Oc1cccc(O)c1,inactive,
C[C@@H]1C[C@H]2[C@@H]3CCC4=CC(=O)C=C[C@]4(C)[C@@]3(F)[C@@H](O)C[C@]2(C)[C@@]1(O)C(=O)COP(=O)(O)O,inactive,

SMILES,outcome,AC50
O=C(OCCOCCOC(=O)c1ccccc1)c1ccccc1,inactive,
CC(O)CO (stereo not given),inactive,
CN(C)C=O,inactive,
O=c1c(-c2ccc(O)cc2)coc2cc(O)ccc12,inactive,
NC(=O)N(O)[C@@H]1C=C[C@H](Oc2cccc(Oc3ccc(F)cc3)c2)C1,inactive,
Cc1cc(C)c(O)c(C)c1,inactive,
FC(F)(I)C(F)(F)C(F)(F)C(F)(F)C(F)(F)C(F)(F)I,,4.16 µM (active) [middle of 5 runs]
Cc1cc(CCN2CCN(c3nsc4ccccc34)CC2)cc2c1NC(=O)CC2(C)C,,9.12 µM (active)
CC(C)CCCCCCOC(=O)CCCCC(=O)OCCCCCCC(C)C,inactive,
CCc1ccc(CCOc2ccc(CC3SC(=O)NC3=O)cc2)nc1 (stereo not given),inactive,
c1ccc2c(c1)ccc1ccccc12,inactive,
N#C[C@@H]1CC(F)(F)CN1C(=O)CNC1CC2CCC(C1)N2c1ncccn1 (stereo not given in full),inactive,
OCCC(F)(F)C(F)(F)C(F)(F)C(F)(F)C(F)(F)C(F)(F)C(F)(F)C(F)(F)F,inactive,18.3 µM (active) and 11.9 µM (active)
CCC(=C(c1ccc(O)cc1)c1ccc(OCCN(C)C)cc1)c1ccccc1,,7.58 µM (active)
CCCCOCCO,inactive,
O=[N+]([O-])c1ccc(O)cc1,inactive,
COCC(C)OCC(C)O (stereo not given),inactive,
CCCOc1sc(C(=O)N2CCC(c3cc(CN)ccc3F)CC2)c(C)c1Br,,7.98 µM (active)
NCC(F)(F)C(F)(F)C(F)(F)C(F)(F)C(F)(F)C(F)(F)C(F)(F)F,inactive,
